# Records with an inconclusive call do not appear. Unmarked numbers belong to inactive results. Calls follow the shape of the dose curve; as a rule, active = well fitted inhibition curve with a large enough effect; inconclusive = small, poorly fitted or top-dose-only effect, or effect the other way; inactive = flat fitted curve, though single readings scatter.
# Biological target: ATP-dependent 6-phosphofructokinase (Trypanosoma brucei brucei) (UniProt O15648)
# Experiment: qHTS Assay to Find Inhibitors of T. brucei phosphofructokinase: hit validation (AID 492961);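 also: luminescence reports ADP formed as PFK phosphorylates fructose-6-phosphate with ATP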
# Conditions: T. brucei PFK, ADP-Glo luminescence; series mostly up to 51.4 µM; activity change, negative = inhibition: at the top concentration
# Summary of the method: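 In this biochemical qHTS validation, titrated compounds were tested against 1.25 nM PFK with 0.1 mM ATP and 0.5 mM F6P. Percent activity came from controls lacking or containing enzyme.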
# % is scaled to controls: 0 for no effect and ±100 for the full control effect.
# Sequence of ATP-dependent 6-phosphofructokinase (Trypanosoma brucei brucei) (O15648 whole entry, looked up): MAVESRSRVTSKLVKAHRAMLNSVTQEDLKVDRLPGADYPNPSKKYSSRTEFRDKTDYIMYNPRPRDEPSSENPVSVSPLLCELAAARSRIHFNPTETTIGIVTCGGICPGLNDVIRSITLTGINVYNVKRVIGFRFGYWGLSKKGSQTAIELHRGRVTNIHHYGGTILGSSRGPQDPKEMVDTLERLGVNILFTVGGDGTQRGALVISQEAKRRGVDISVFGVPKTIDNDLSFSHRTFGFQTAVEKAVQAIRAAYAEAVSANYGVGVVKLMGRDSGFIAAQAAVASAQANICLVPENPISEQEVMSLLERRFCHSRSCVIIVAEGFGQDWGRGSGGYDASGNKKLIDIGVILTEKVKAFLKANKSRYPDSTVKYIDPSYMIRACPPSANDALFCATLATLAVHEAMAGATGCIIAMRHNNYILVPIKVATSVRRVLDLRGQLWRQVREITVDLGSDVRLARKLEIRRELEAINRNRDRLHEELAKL
row,Compound,"activity change, negative = inhibition"
1,COc1cc(C)nc(-n2nc(C)cc2OC)n1,2.91% [at 24.3 µM]
2,CC(C)(Cc1c[nH]c2ccccc12)NCC(O)COc1ccccc1C#N (configuration not stated),-1.64%
3,CCOC(=O)Nc1ccc2c(c1)N(C(=O)CCN1CCOCC1)c1ccccc1S2,8.4% [at 24.3 µM]
4,COc1ccccc1N1CCN(CCCCNC(=O)c2ccc(-c3ccc(C(C)=O)cc3)cc2)CC1,5.32%
5,OCc1ccccn1,11.4%
6,CCCCCCCCCCCCCCCC(=O)O,2.16%
7,COc1ccc2c(c1)c1c3n2CCN(C)C3=NCC1,-8.29%
8,COc1cc(C(=S)N2CCOCC2)ccc1O,13.7%
9,CC(=O)OCC(=O)[C@H]1CC[C@H]2[C@@H]3CCC4=CC(=O)CC[C@]4(C)[C@H]3CC[C@]12C,0.512%
10,CCCCNc1ccc(C(=O)OCCOCCOCCOCCOCCOCCOCCOCCOCCOC)cc1,1.75% [at 24.3 µM]
11,CC(C)=CCOc1ccc(/C=C/C(=O)c2ccc(OCC=C(C)C)cc2OCC(=O)O)cc1,-3.65%
12,CC(=O)OC[C@H]1O[C@@H](n2ncc(=O)[nH]c2=O)[C@H](OC(C)=O)[C@@H]1OC(C)=O,-8.23%
13,CCCN(CCc1cccs1)[C@H]1CCc2c(O)cccc2C1,1.04%
14,O=S(=O)(O)c1ccc(O)cc1,6.78%
15,CNCCCCOc1ccccc1Cc1ccccc1,0.927%
16,CC(C)NCC(O)c1ccc2ccccc2c1 (configuration not stated),-4.27%
17,CCCCCCCCCCCCSCCOCCO,4.94%
